Compound activity deposited in PubChem by several laboratories.
aSyn UTR inh = MLPCN primary screen, SNCA 5' untranslated region. inhibition, % (tested at 7.5 µM). alpha-synuclein 5'UTR reporter, inhibitor activity. AID 1813. 300,000 compounds, 0.82% hits; in the data active = inhibition above about 60%;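 also: H4 neuroglioblastoma cells stably carrying SNCA 5'UTR luciferase fusion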
BaF3 tox = counter-screen for JAK2V617F inhibitors: parental Ba/F3 viability inhibitors; 220,000 compounds, 1.1% hits; inhibition, % at 5.6 µM; CellTiter-Glo ATP luminescence;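 active = inhibition above a per-campaign cutoff, the mean inhibition of all tested compounds plus 3 SD, cut at about 27% in these data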
APP transl inh = APP translation inhibition; SH-SY5Y APP 5'UTR-luciferase reporter, luminescence; AID 1285; inhibition, % at 2 µM; 190,000 compounds, 0.82% hits;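 active = inhibition above a set limit, derived from the sample mean plus 3 SD, cut at about 45% in these data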
KLF5 inhibitor = inhibitors of KLF5 expression. DLD-1 KLF5 promoter-luciferase reporter, luminescence. inhibition, % at 5 µM. 290,000 compounds, 0.23% hits. AID 1700;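 active = inhibition above a per-plate limit of that plate's mean compound inhibition plus 3 SD, cut at about 60% in these data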;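 also: higher means less KLF5 promoter-driven luciferase light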
IEC-6 tox = counter-screen for KLF5 inhibitors: cytotoxicity in IEC-6 cells | inhibition, % at 5 µM | AID 1825 | IEC-6 cytotoxicity, luminescence viability | 290,000 compounds, 0.78% hits; in the data active = inhibition above about 22%
Ba/F3 V617F tox = reduce viability of Ba/F3 cells dependent on JAK2V617F; Ba/F3 EpoR-JAK2V617F viability, ATP luminescence; inhibition, % at 5.6 µM; 220,000 compounds, 1.1% hits; AID 1446;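 active = inhibition above the campaign mean plus 3 SD over all tested compounds, cut at about 24% in these data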;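 also: cytokine-independent growth of Ba/F3 cells driven by EpoR plus mutant JAK2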
Each line names hits and unclear results; the compound was inactive in the other large screens. Sampled rows, rich in hits. Any-hit rate of the full collection: about 2.2%.

Cc1ccc(Nc2c(-c3ccccn3)nc3ccc(C)cn23)cc1	APP transl inh 60.0
O=C(C1=C[C@@H](c2csc3ccccc23)C[C@@H](OCc2ccc(CO)cc2)O1)N1CCN(Cc2ccc3c(c2)OCO3)CC1	aSyn UTR inh 68.8
CCSc1nnc(-c2ccc(S(=O)(=O)N3CCOCC3)cc2)n1C	none (no result: BaF3 tox, APP transl inh, Ba/F3 V617F tox)
CCOc1ccc(S(=O)(=O)NCc2ccc3c(c2)OCO3)cc1	none (no result: BaF3 tox, APP transl inh, Ba/F3 V617F tox)
COc1ccc(N(C(=O)c2ccco2)C(C(=O)NC2CCCC2)c2cc(OC)c(OC)c(OC)c2)cc1 (configuration not stated)	none (no result: BaF3 tox, APP transl inh, Ba/F3 V617F tox)
CCC(C)n1cnc2c(=O)oc3ccccc3c21 (configuration not stated)	APP transl inh 88
CC(C)(C)c1cc(Cl)c(O)c(NC(=S)NC(=O)c2cccnc2)c1	aSyn UTR inh 79.6
Cc1ccc(C(=O)N2c3ccccc3OCC2C)cc1 (configuration not stated)	none (no result: BaF3 tox, APP transl inh, Ba/F3 V617F tox)
CCOC(=O)/C=c1\s/c(=C\c2c(OC)ccc3ccccc23)c(=O)n1CC(=O)NCC1CCCO1 (configuration not stated)	aSyn UTR inh 71
COc1ccc(Br)cc1CNC(=O)C1CCN(C(=O)N(C)C)CC1	aSyn UTR inh 78
CCCCN1CCCC1CNC(=O)c1cc(C#N)c2ccccc2c1OC (configuration not stated)	none (no result: APP transl inh)
CCc1ccccc1NC(=O)c1cc(=O)c2ccccc2o1	none
Cc1nn(C)c(C)c1CN(Cc1nc(CCC(C)C)no1)C(C)C	BaF3 tox 81.1, Ba/F3 V617F tox 53.2
O=C(NCc1ccco1)c1sc(=S)n2c1[nH]c(=O)c1ccccc12	BaF3 tox 91
CCCN1CNC(=S)N(c2ccc(C(=O)OCC)cc2)C1	none
COc1ccc(C(=O)Oc2ccc3c(c2)OCO3)cc1OC	none
O=C(CNC(=O)c1cccc(F)c1)N/N=C/c1cc(Br)ccc1OC(=O)/C=C/c1ccco1	APP transl inh 52.5
CNS(=O)(=O)c1cccc(C(=O)Nc2cccc(Cl)c2)c1	APP transl inh 48
COC(=O)N=Nc1c(O)[nH]c2ccc(Br)cc12	none (no result: APP transl inh)
NC(=S)N/N=C/c1ccccc1OCCSc1ccc(Cl)cc1	BaF3 tox 44, Ba/F3 V617F tox 44
CC(C)(C)NC(=O)C(c1ccncc1)N(Cc1cccs1)C(=O)Cn1nnc(-c2ccc(F)cc2)n1 (configuration not stated)	none
CCCCc1nc(SCC(=O)Nc2cccc(Cl)c2)n[nH]1	none (no result: BaF3 tox, APP transl inh, Ba/F3 V617F tox)
c1ccc(CNc2nc(-c3ccccn3)nc3ccccc23)cc1	none (no result: BaF3 tox, APP transl inh, Ba/F3 V617F tox)
NC(=S)N=Nc1c(O)[nH]c2ccccc12	none
Cc1cc(C)c2nc(Cl)c(CN(Cc3ccco3)C(=O)Nc3ccccc3C)cc2c1	APP transl inh 57
CC(C)C(=O)NC(c1ccc(Cl)cc1Cl)c1ccc2cccnc2c1O (configuration not stated)	aSyn UTR inh 92, KLF5 inhibitor 79 (no result: BaF3 tox, APP transl inh, Ba/F3 V617F tox)
N#Cc1ccccc1S(=O)(=O)N1CCN(CC(=O)NC(=O)NC2CCCCC2)CC1	none (no result: BaF3 tox, APP transl inh, KLF5 inhibitor, IEC-6 tox, Ba/F3 V617F tox)
COc1ccc(COc2cc(-c3cccc(OC)c3)nc3ccc(N)cc23)cc1	BaF3 tox 84, APP transl inh 96, Ba/F3 V617F tox 81
CCCCCc1ccc(OCCC[n+]2ccccc2)c(CCCCC)c1	BaF3 tox 84, Ba/F3 V617F tox 100 (no result: APP transl inh)
C/C(=N\OCC(=O)Nc1ccc(F)c(F)c1F)c1cc2ccccc2o1	none
O=C(CCc1ccccc1)NC(c1cccs1)c1cc(Cl)c2cccnc2c1O (configuration not stated)	aSyn UTR inh 88, APP transl inh 68
COc1ccc(/C(C)=N/NC(=O)c2nnn(-c3nonc3N)c2CN(C)c2ccccc2)cc1	none (no result: BaF3 tox, APP transl inh, Ba/F3 V617F tox)
Cc1ccc(-n2nnnc2SCc2ccc(C(=O)O)cc2)cc1C	none (no result: BaF3 tox, APP transl inh, Ba/F3 V617F tox)
CC1(c2ccc(Cl)cc2Cl)OCC(Cn2ccnc2)O1 (configuration not stated)	BaF3 tox 95
Cc1ccc2c(c1)c(C)cc[n+]2Cc1ccccc1	BaF3 tox 70, Ba/F3 V617F tox 94
CC(=O)c1c(C)oc2ccc(N(C(C)=O)S(=O)(=O)c3ccc(Cl)c([N+](=O)[O-])c3)cc12	aSyn UTR inh 112
Cc1nn(CC(N)=O)c(=O)c2ccccc12	BaF3 tox 44.5
Cc1cc(/C=N/Nc2ccc([N+](=O)[O-])cn2)c(C)n1-c1ccccc1	none
C=CCn1c(SCC(=O)Nc2cc(C)on2)nc2sc(CC)cc2c1=O	none
COc1cccc(C(=O)C2=NN(C(C)=O)CC2c2ccco2)c1 (configuration not stated)	BaF3 tox 38.5
CC(=NC1CC1)c1c(-c2ccccc2)[nH]n(-c2nc3ccccc3s2)c1=O	none
Cc1ccc(NC(=O)c2ccc([N+](=O)[O-])o2)cc1S(=O)(=O)N1CCOCC1	APP transl inh 58
Cc1ccc(CN(C)C(=O)COC(=O)CSc2ccc(C(N)=O)cc2[N+](=O)[O-])cc1	none (no result: BaF3 tox, APP transl inh, KLF5 inhibitor, IEC-6 tox, Ba/F3 V617F tox)
Cc1cccc2sc(NNC(=O)c3ccc(S(=O)(=O)N4CC(C)CC(C)C4)cc3)nc12 (configuration not stated)	aSyn UTR inh 81
Cc1ccc(NC(=O)CCc2nc3ccccc3s2)c(O)c1	none
N#C/C(=C/c1ccc(N2CCOCC2)o1)c1nc2ccccc2[nH]1	none (no result: aSyn UTR inh)
CC(C)(C)OC(=O)N[C@@H](Cc1ccccc1)c1nnc(S(=O)(=O)Cc2ccccc2)o1	APP transl inh 64, Ba/F3 V617F tox 58 (no result: aSyn UTR inh)
c1ccc2[nH]c(-c3cscn3)nc2c1	none
Cc1sc2ncnc(NCCc3ccc(S(N)(=O)=O)cc3)c2c1C	BaF3 tox 58.0, Ba/F3 V617F tox 50.7
COC(=O)c1sc2ccccc2c1NC(=O)c1ccc(S(=O)(=O)N2CC(C)CC(C)C2)cc1 (configuration not stated)	none
CN1CCN(c2ccc(S(=O)(=O)N3CCCCC3)cc2NC(=O)Cc2ccc(Cl)cc2)CC1	BaF3 tox 38.0, Ba/F3 V617F tox 52.1
CCC(CC)C1C(C#N)=C(N)Oc2n[nH]c(-c3ccccc3)c21 (configuration not stated)	none (no result: APP transl inh)
O=C1CC(c2cccc(Br)c2)c2cc3c(cc2N1)CCC3 (configuration not stated)	BaF3 tox 61.7, APP transl inh 53.7, Ba/F3 V617F tox 46.5
CC1Cc2ccccc2N1C(=O)CN1CCC(C(N)=O)CC1 (configuration not stated)	none
O=C(c1nn2c(C(F)(F)F)cc(-c3cccs3)nc2c1Cl)N1CCCc2ccccc21	aSyn UTR inh 78
Cc1cc(C(=O)COc2ccccc2C(N)=O)c(C)n1CC1CCCO1 (configuration not stated)	BaF3 tox 62, Ba/F3 V617F tox 45
CC(OC(=O)CCc1nc2ccccc2c(=O)[nH]1)C(=O)c1ccc(C(C)(C)C)cc1 (configuration not stated)	none
O=C(O)c1nn(-c2ccccc2)ccc1=O	none
CC(C)(C)Nc1nc2nonc2nc1NC(C)(C)C	BaF3 tox 33, Ba/F3 V617F tox 35 (no result: APP transl inh)
